HT1080 IDH1KD tx = HT-1080 IDH1 knockdown cell toxicity (counter line) | HT-1080 IDH1 knockdown viability, ATP luminescence, 48 h | Potency, µM (highest dose often 46.1 µM), inactives show at the highest dose activity, negative = toxicity, actives largely listed as cytotoxic | hit rate 2% among 360,000 | AID 686971;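 note: potency is the fitted concentration of half-maximal effect; 0% = DMSO wells and -100% = cell-free medium wells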
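Viability of IDH1-knockdown HT-1080 fibrosarcoma cells was assessed by CellTiter-Glo after 48 h at 37 °C with titrated compound; concentration-effect curves were classified by fit quality and response size.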
IL1B secr inh = inflammasome signaling inhibition, IL-1 beta readout | activity change, % at 57.5 µM | THP-1 LPS/ATP IL-1B secretion, AlphaLISA, 16 h; active compounds read low | hit rate 4.7% among 360,000 | AID 743279; in the data active = activity change below about -50%; inconclusive = mostly about -30% to -49%
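THP-1 cells pretreated 1 hr with compounds (up to 57.5 uM final), then stimulated with LPS (250 ng/mL final) plus ATP (1.25 mM final); secreted IL-1B measured by AlphaLISA after 16 hr, decreased signal indicating inhibition.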
TDP1 cell CPT = growth inhibition of DT40 Tdp1-/-;hTDP1 cells with camptothecin (screen for TDP1 inhibitors); AID 686979; chicken DT40 Tdp1-/-;hTDP1 cells + 20 nM CPT, ATP luminescence, 48 h; Potency, µM (series often up to 46.2 µM), without a hit: at the highest dose activity change, negative = growth inhibition, actives largely listed as inhibitors; hit rate 12% among 420,000; note: potency is the fitted concentration of half-maximal effect; nearly all actives have a fitted effect of over 55% in size
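Chicken DT40 Tdp1-/- cells stably complemented with human TDP1 were seeded at 400 cells/well in medium containing 20 nM camptothecin, exposed to pin-transferred compounds, and grown at 37 °C for at least 48 hr. Viability was read as ATP luminescence.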
DT40 TDP1 no CPT = qHTS for Inhibitors of human tyrosyl-DNA phosphodiesterase 1 (TDP1): qHTS in cells in absence of CPT | DT40 Tdp1-/- hTDP1 cells, no CPT, ATP luminescence, 48 h | Potency, µM (top dose mostly 46.2 µM), for inactives: top-dose activity change, negative = growth inhibition, usual class: inhibitors | AID 686978, 2013 | hit rate 15% among 420,000; note: potency is the fitted concentration of half-maximal effect; nearly all actives have a fitted effect of over 55% in size
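Seeded 400 DT40-hTDP1 cells/well (vehicle DMSO, no 20 nM CPT); pinned compounds; ≥48 hr at 37 °C; CellTiter-Glo luminescence as viability measure.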
HT1080-NT tox = kills 2HG-producing HT-1080-NT fibrosarcoma cells | HT-1080-NT fibrosarcoma viability, CellTiter-Glo ATP luminescence, 48 h | Potency, µM (series often up to 46.1 µM), for inactives: at the highest dose activity, negative = less viability, usual class: cytotoxic | hit rate 1.6% among 360,000;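 note: NT is the 2HG producing partner of a matched IDH1 knockdown line; potency is the fitted concentration of half-maximal effect; 0% = DMSO-treated cells and -100% = media-only wells without cells; nearly all actives have a fitted effect of over 55% in size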
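Read-out is CellTiter-Glo luminescence after 10 minutes at room temperature, following 48 hours' compound treatment of HT-1080-NT cells (750 cells/well, RPMI, 5% FBS, 37 degrees C).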
The depositor's hits bear a star; ? = inconclusive; . = not tested or not shown; ! = not active in a repeat; [ ] = dose if it differs, or a comment. Only some compounds are listed: those with a hit (about 19% of all), similar ones and a draw of the others. Unless noted, calls come from the whole dose curve; as a rule, active = well fitted curve in the direction sought with a large enough effect; inconclusive = small, poorly fitted or top-dose-only effect, or another doubt; inactive = no such curve, though single readings can be large; an effect the other way counts as inactive or inconclusive. Unless noted, % is set by controls: 0 for no effect and ±100 for the full control effect.

SMILES	HT1080 IDH1KD tx	IL1B secr inh	TDP1 cell CPT	DT40 TDP1 no CPT	HT1080-NT tox
CC(Sc1nc2ccccc2s1)C(=O)Nc1ccc2c(c1)OCO2 (centres undefined)	3.4%	27.8	11.1%	-24.9%	-0.1%
COc1ccccc1OCCSc1nnc(C)n1-c1ccccc1	-0.1%	0.0	-21.7%	-12.9%	-2.7%
Cc1cc(C(=O)CSc2ncn[nH]2)c(C)n1-c1cccc(S(=O)(=O)N2CCOCC2)c1	-6.0%	-17.2	?	18.4µM*	-6.6%
CCOC(=O)c1sc2nc(C)n(CC(=O)NCC3CCCO3)c(=O)c2c1C (centres undefined)	2.6%	-0.2	-4.7%	?	18.7%
CSc1ccc(Cn2c(C)c(C(=O)NCc3ccc4c(c3)OCCO4)sc2=O)cc1	-29.6%	-29.6	?	?	0.3%
Cc1ccc(C(=O)/C=C/c2cn(CN3CCN(C)CC3)c3ccccc23)cc1	?	-55.0*	-22.2%	?	?
Cc1ccc(NC(=S)NCc2ccccc2)c(C)c1	10.0%	-13.7	23.1µM*	?	6.7%
CC(=O)N(c1ccccc1)c1nc(/C=C/C(=O)O)cs1	22.6%	1.5	-18.7%	-13.3%	10.9%
O=C(CN1CCN(CC(=O)Nc2ccccc2Cl)CC1)Nc1ccc2c(c1)OCCO2	-2.1%	-8.4	?	23.1µM*	-0.1%
Cc1ccc(C)n1-c1cccc(S(=O)(=O)N2CCOCC2)c1	-22.6%	?	-0.8%	?	-10.3%
CC(=O)Nc1cccc(CNCc2cccc(NC(C)=O)c2)c1	-0.5%	1.3	-5.4%	6.7%	0.3%
COC(=O)[C@H](Cc1ccc(O)cc1)NC(=O)Cn1cnc2c(OCc3ccccc3)ncnc21	-6.4%	92.9	11.8%	0.0%	-7.2%
COc1cc(Cl)c(C)cc1NC(=O)CSc1nc2c(c(=O)[nH]1)CCC2	.	.	-27.6%	?	.
Cc1c(C(=O)NCc2ccc(F)cc2)sc(=O)n1Cc1ccc(Cl)c(Cl)c1	?	-86.2*	?	?	?
Cc1nc2ccccc2nc1SCC(=O)N1CCC(C)CC1	?	2.5	?	?	-6.8%
Cc1ccc(S(=O)(=O)N2CCN(C(=S)NCc3ccc4c(c3)OCO4)CC2)cc1	-8.2%	-20.8	?	?	-13.9%
O=C(Nc1ccc(Cl)cc1)c1cccc(N2C(=O)C3C4CCC(C4)C3C2=O)c1 (centres undefined)	-3.5%	-15.0	?	14.6µM*	-5.8%
COc1ccccc1CNCc1ccc(OC)c2ccccc12	-57.8%	-81.9*	?	16.4µM*	14.6µM*
COc1ccc(-n2c(=O)c3c(c4cc(OC)ccc4n3C)n(CC(=O)NCC3CCCO3)c2=O)cc1 (centres undefined)	.	.	-5.4%	?	.
CCn1c(C)c(C(C)=O)c(SC)nc1=S	3.8%	0.1	-7.6%	-17.3%	8.9%
CCc1cnc2c(c1SCC(=O)Nc1ccc(C)cc1C)c(=O)n(C)c(=O)n2C	.	.	-9.4%	4.9%	.
Cc1ccc(OCC(=O)NCc2cccs2)c([N+](=O)[O-])n1	20.1%	-11.3	5.1%	23.7%	14.1%
CC(=O)c1ccc(N2CCN(C(=O)c3cc(-c4ccc5c(c4)OCO5)nc4ccccc34)CC2)cc1	-2.4%[9.24 µM]	-2.0	?	23.1µM*	-20.4%
Nc1nc(Nc2cccc(Cl)c2)nc(NCc2ccco2)c1[N+](=O)[O-]	16.4µM*	-13.6	-22.5%	?	?
Cc1cc(C)c2[nH]c(=O)c(CN(Cc3cccs3)C(=S)NCC3CCCO3)cc2c1 (centres undefined)	-2.8%	-11.0	?	20.6µM*	-1.4%
SMILES	HT1080 IDH1KD tx	IL1B secr inh	TDP1 cell CPT	DT40 TDP1 no CPT	HT1080-NT tox
COc1ccc(-c2ccc(-c3cc(=O)oc4cc(OC)c(OC)c(OC)c34)cc2)cc1F	-0.7%	-17.6	18.4µM*	23.1µM*	-0.5%
CCCCNC(=S)NC(C)(C)CO	-3.1%	21.1	-1.2%	5.5%	0.9%
COc1ccc(C(=O)Nc2cccc(C)c2)cc1	2.3%	-4.8	-2.0%	2.7%	-0.7%
CC(OC(=O)c1cnc(Cl)c(Cl)c1)C(=O)NCc1ccccc1 (centres undefined)	2.1%	-87.2*	?	2.6%	3.3%
CC(=NNC(=S)N1CC2CCC(CC2)C1)c1cccc(C)n1	?	-110.2*	0.0103µM*	0.0206µM*	-21.4%
CC(C)(C)OC(=O)N1CCC(c2c(C(=O)N3CCN(C4CCCCC4)CC3)cnn2-c2cccc(Cl)c2)CC1	.	.	16.4µM*	23.1µM*	.
Cc1cc([N+](=O)[O-])ccc1NCc1ccccc1[N+](=O)[O-]	-12.5%	-70.9*	-14.8%	-23.8%	-11.9%
O=C(NCc1ccccc1)c1ccc(Oc2ccc(C(=O)NCc3ccccc3)cc2)cc1	?	7.2	?	16.4µM*	-19.0%
O=C(c1cc2cc([N+](=O)[O-])ccc2oc1=O)N1CCN(C2CCCCC2)CC1	3.2%	30.3	0.4%	2.1%	1.2%
CCCCOCCCNC(=O)C[C@@H]1C[C@@]2(C(=O)OC)CCCCC=C2N(Cc2ccco2)C1=O	7.4%	4.4	?	16.4µM*	2.1%
Cc1cc(/C=C(\C#N)C(=O)NC2CCCCCC2)c(C)[nH]1	-18.8%	-7.2	-27.7%	?	-8.5%
CCCCCn1c(CN2CCN(c3cccc(Cl)c3)CC2)nc2c1c(=O)[nH]c(=O)n2C	?	-23.3	20.6µM*	?	?
CCOC(=O)C(=CNc1nc(-c2ccccc2)c(C(=O)Nc2ccc(-c3ccccc3)cc2)s1)C(=O)OCC	24.2%	56.9	16.4µM*	?	14.1%
CC(C)Nc1ncnc2ccc(Br)cc12	-21.7%	-6.1	4.11µM*	4.11µM*	-10.0%
O=C(COc1cccc2ccccc12)NNC(=O)C1CCCO1 (centres undefined)	-2.2%	19.2	-8.0%	-5.6%	2.6%
CC(C)CCSc1nnc2n(-c3ccccc3)c(=O)c3c4c(sc3n12)CC(C)CC4 (centres undefined)	.	.	-15.6%	-18.9%	.
COCCn1c(SCc2cccnc2)nnc1-c1ccco1	6.9%	16.3	3.3%	-2.7%	11.2%
C[C@@H](c1ccccc1)N1C[C@H](COCc2ccccc2)Oc2cc(N3CC[C@H](O)C3)ccc2S1(=O)=O	?	16.7	?	20.6µM*	?
CCOC(=O)c1cc(S(=O)(=O)NCc2ccc(OC)cc2)[nH]n1	.	.	-13.5%	-23.0%	.
O=C(Nc1ccc(F)cc1)c1cc(Cl)sc1Cl	15.9%	-2.2	2.0%	-1.0%	26.3%
CC(C)(C)OC(=O)C[C@H]1C/C=C\C[C@H](CC(=O)N(CCO)Cc2ccccc2)C(=O)N[C@@H](c2ccccc2)COC1=O	1.4%	-17.2	?	?	-8.8%
CCCNC(=O)c1c2c(nc3ccccc13)C(=O)N(C1CCCCC1)C2	.	.	-3.2%	-21.3%	.
Cc1ccc(C)c(N2CCN(C(c3ccccc3)c3nnc(-c4ccccc4F)o3)CC2)c1 (centres undefined)	.	.	?	23.1µM*	.
Fc1ccc(NC(=S)Nc2ccc(F)c(Cl)c2)cc1Cl	?	-77.2*	23.1µM*	13µM*	?

Source: PubChem (National Center for Advancing Translational Sciences (NCATS))
